Experiment [1] in a line: binders of probe aFSTL3 on microarray, primary screen, stem cell growth factor project, biochemical, small-molecule microarray, fluorescence 635/667 (AID 1064).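 Also: measures binding of the biotinylated anti-FSTL3 antibody to printed compounds.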 The note with it: higher = more signal.
Experiment [2] in a line: binders from COS7 lysate, DM2A8 probe, primary screen, torsin A project, cell lysate, small-molecule microarray, fluorescence 635/667 (AID 1065). The note with it: higher = more signal, COS7 lysate expressing mutant human TOR1A.
A short description of experiment [3]: binders of probe aFGF2 on microarray, primary screen, stem cell growth factor project, biochemical, small-molecule microarray, fluorescence 635/667 (AID 1067).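 Also: measures binding of biotinylated aFGF2 protein to printed compounds on slides; z-score merges feature fluorescence and signal-to-noise across triplicate slides.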 To be noted: higher = more signal.
A short description of experiment [4]: binders of probe aFGF10 on microarray, primary screen, stem cell growth factor project, biochemical, small-molecule microarray, fluorescence 635/667 (AID 1071).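 Also: score merges 667 nm spot intensity and signal to noise from triplicate slides.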 The note with it: higher = more signal.
The target in experiment [5] is Neurogenic locus notch homolog protein 2 (Homo sapiens) (UniProt Q04721). Description: Notch2 binders on small-molecule microarrays, primary screen, biochemical, small-molecule microarray, 635 nm fluorescence, stem cell growth factors (AID 1073). The note with it: Notch2 binding, higher = more signal.
Experiment [6] deals with Pro-neuregulin-1, membrane-bound isoform (Homo sapiens) (UniProt Q02297). Nature of the experiment: NRG1 binders on small-molecule microarrays, primary screen, psychiatric disease protein project, biochemical, small-molecule microarray, fluorescence 635/667 (AID 1075).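 Also: score combines 667 nm spot fluorescence with signal to noise.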 To be noted: NRG1 binding, 635 nm fluorescence, higher = more signal.
Experiment [7] deals with Neuregulin-1 EGF-like domain. Nature of the experiment: binders of neuregulin-1 EGF-like domain, primary screen, biochemical, small-molecule microarray, 635 nm fluorescence (AID 1081).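 Also: binding of the protein to compounds printed on small-molecule microarray slides.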 The note with it: small-molecule microarray binding, higher = more signal.
Experiment [8] in a line: FRG1 promoter luciferase signal modulators, primary screen, FRG1 inhibition for FSHD, cell-based, C2C12 myotubes, firefly/Renilla luciferase, luminescence (AID 1084). To be noted: higher = more signal, called active from +8 up or from −8 down.
Experiment [9] can be described thus: binders of probe aFST on microarray, primary screen, stem cell growth factor project, biochemical, small-molecule microarray, fluorescence 635/667 (AID 1086).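 Also: score merges 667 nm fluorescence with signal-to-noise of each printed compound spot.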 The note with it: higher = more signal.
Experiment [10] can be described thus: binders of probe aHhip on microarray, primary screen, stem cell growth factor project, biochemical, small-molecule microarray, fluorescence 635/667 (AID 1087).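 Also: score merges spot fluorescence at 667nm with spot signal to noise ratio.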 To be noted: higher = more signal.
For experiment [11], the system named is PRMT1 (protein arginine N-methyltransferase 1). Nature of the experiment: PRMT1 binders on small-molecule microarrays, primary screen, biochemical, small-molecule microarray, 635 nm fluorescence (AID 1088).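 Also: binding of Prmt1 protein to compounds spotted on small-molecule microarray slides.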 To be noted: small-molecule microarray binding, higher = more signal.
Experiment [12] in a line: yeast growth modulation, basal conditions, primary screen, YJM789 clinical isolate, OD600, 24 h (AID 1089).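 Also: growth of clinical yeast isolate S. cerevisiae YJM 789 seeded 1000 cells per well; test concentration not given here.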 The note with it: S. cerevisiae YJM789 growth, higher = more signal, called active from +8 up or from −8 down.
Experiment [13] is described as follows: fission yeast growth modulation, primary screen, strain 972, OD600, 24 h, no modulator (AID 1090).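 Also: basal condition with compound alone and no growth modifier present; test concentration not given here.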 The note with it: S. pombe 972 growth, higher = more signal, called active from +8 up or from −8 down.
Experiment [14] is described as follows: S. cerevisiae growth modulation with rapamycin, primary screen, strain BY4716, OD600, 96 h (AID 1091). Also: test concentration not given here. The note with it: higher = more signal, called active from +8 up or from −8 down.
Experiment [15] concerns the target Torsin-1A-interacting protein 2 (Homo sapiens) (UniProt Q8NFQ8). Nature of the experiment: LULL1 binders on small-molecule microarray, primary screen, cell lysate, human LULL1 lysate, 635/667 nm fluorescence (AID 1092).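 Also: probe is lysate of COS7 cells overexpressing human LULL1; score merges per-feature 667 nm fluorescence with signal-to-noise.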 The note with it: hLULL1 lysate binding, 635 nm fluorescence, higher = more signal.
Experiment [16] can be described thus: E. coli growth modulation, two-sided OD650, primary screen, E. coli filamentation project, strain DRC41, 24 h (AID 1093).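 Also: MC1000 strain lacking acrAB efflux and sulA so SOS filamentation is blocked; test concentration not given here.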 The note with it: OD650, 24 h, higher = more signal, called active from +8 up or from −8 down.
A short description of experiment [17]: small-molecule microarray binders of probe aLefty2, primary screen, biochemical, biotinylated probe, 635/667 nm fluorescence (AID 1094).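 Also: score merges spot fluorescence near 667 nm with spot signal-to-noise ratio.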 To be noted: higher = more signal.
In experiment [18] the test system is Noggin (protein binding on small-molecule microarray). Nature of the experiment: Noggin binders on small-molecule microarray, primary screen, biochemical, 635/667 nm fluorescence (AID 1095).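 Also: score merges 667 nm feature fluorescence with signal to noise over triplicate slides.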 The note with it: 635 nm fluorescence, higher = more signal.
In experiment [19] the target is Neurogenic locus notch homolog protein 3 (Homo sapiens) (UniProt Q9UM47). Nature of the experiment: NOTCH3 binders on small-molecule microarray, primary screen, biochemical, 635/667 nm fluorescence (AID 1096). To be noted: NOTCH3 binding, 635 nm fluorescence, higher = more signal.
Experiment [20] is described as follows: small-molecule microarray binders of probe aEGFR, primary screen, biochemical, biotinylated probe, 635/667 nm fluorescence (AID 1097).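 Also: probe is a biotinylated anti-EGFR antibody binding compounds printed on slides; score combines fluorescence near 667 nm and signal to noise of each spot.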 To be noted: higher = more signal.

The structures appear in SMILES notation. Activity calls are given as the source filed them.

Neurogenic locus notch homolog protein 3 (Homo sapiens), sequence (Q9UM47 whole entry, looked up): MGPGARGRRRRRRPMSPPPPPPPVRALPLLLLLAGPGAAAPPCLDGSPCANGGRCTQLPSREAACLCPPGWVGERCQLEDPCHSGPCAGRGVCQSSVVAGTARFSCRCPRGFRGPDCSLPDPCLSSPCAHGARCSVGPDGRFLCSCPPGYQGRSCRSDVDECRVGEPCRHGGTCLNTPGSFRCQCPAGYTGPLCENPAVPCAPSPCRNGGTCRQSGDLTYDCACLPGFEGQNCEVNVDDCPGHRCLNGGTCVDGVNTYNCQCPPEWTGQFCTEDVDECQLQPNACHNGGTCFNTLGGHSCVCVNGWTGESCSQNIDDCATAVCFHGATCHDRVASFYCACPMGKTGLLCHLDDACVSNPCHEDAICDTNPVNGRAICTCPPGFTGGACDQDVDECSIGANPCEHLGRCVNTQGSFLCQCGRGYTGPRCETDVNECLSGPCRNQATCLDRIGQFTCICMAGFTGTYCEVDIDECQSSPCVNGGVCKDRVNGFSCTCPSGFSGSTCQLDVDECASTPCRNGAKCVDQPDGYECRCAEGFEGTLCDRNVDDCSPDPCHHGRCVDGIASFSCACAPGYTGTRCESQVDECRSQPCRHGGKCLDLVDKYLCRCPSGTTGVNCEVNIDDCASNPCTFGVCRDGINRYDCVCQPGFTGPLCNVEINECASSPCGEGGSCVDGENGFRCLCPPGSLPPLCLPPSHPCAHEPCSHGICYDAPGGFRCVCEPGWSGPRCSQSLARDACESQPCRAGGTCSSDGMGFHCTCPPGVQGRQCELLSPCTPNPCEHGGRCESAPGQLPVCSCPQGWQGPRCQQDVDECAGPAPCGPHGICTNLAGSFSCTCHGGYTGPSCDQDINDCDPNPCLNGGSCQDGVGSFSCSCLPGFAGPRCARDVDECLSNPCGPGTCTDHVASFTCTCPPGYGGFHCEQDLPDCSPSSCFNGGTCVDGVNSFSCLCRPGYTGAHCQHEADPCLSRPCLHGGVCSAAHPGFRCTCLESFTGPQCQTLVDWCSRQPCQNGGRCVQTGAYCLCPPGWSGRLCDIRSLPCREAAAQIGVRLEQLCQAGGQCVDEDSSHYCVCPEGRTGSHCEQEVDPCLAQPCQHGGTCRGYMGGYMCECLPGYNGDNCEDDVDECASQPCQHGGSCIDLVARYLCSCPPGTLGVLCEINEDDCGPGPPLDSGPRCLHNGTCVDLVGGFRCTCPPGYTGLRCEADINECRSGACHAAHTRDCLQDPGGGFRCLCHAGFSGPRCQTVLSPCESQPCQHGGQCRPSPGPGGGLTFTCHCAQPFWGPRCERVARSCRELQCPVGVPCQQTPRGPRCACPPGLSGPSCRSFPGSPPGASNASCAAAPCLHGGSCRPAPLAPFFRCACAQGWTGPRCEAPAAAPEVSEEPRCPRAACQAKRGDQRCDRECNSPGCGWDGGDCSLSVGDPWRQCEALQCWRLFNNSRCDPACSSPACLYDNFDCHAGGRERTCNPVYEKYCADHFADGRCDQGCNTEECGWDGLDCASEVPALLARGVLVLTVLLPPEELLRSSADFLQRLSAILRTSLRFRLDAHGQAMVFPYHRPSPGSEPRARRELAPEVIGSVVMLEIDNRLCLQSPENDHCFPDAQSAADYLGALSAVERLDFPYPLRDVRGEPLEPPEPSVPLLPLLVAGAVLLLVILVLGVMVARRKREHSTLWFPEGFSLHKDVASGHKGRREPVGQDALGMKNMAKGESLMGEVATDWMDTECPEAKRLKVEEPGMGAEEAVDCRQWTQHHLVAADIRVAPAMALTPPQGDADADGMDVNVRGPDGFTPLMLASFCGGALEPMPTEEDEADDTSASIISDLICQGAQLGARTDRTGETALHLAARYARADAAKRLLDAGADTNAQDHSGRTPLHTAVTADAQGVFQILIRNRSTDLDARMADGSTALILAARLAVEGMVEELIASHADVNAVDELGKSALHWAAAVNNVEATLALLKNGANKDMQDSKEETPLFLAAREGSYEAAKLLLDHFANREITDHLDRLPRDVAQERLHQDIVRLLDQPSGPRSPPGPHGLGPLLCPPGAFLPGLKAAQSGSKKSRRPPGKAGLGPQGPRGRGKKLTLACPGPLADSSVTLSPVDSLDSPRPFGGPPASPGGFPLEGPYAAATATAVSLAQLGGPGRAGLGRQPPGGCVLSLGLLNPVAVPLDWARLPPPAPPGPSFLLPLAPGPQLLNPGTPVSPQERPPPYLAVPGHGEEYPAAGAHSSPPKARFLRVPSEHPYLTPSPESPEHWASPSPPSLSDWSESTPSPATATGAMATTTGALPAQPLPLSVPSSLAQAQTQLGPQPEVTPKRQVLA
Pro-neuregulin-1, membrane-bound isoform (Homo sapiens), sequence (Q02297 whole entry, looked up, the tested form may be a part, canonical isoform): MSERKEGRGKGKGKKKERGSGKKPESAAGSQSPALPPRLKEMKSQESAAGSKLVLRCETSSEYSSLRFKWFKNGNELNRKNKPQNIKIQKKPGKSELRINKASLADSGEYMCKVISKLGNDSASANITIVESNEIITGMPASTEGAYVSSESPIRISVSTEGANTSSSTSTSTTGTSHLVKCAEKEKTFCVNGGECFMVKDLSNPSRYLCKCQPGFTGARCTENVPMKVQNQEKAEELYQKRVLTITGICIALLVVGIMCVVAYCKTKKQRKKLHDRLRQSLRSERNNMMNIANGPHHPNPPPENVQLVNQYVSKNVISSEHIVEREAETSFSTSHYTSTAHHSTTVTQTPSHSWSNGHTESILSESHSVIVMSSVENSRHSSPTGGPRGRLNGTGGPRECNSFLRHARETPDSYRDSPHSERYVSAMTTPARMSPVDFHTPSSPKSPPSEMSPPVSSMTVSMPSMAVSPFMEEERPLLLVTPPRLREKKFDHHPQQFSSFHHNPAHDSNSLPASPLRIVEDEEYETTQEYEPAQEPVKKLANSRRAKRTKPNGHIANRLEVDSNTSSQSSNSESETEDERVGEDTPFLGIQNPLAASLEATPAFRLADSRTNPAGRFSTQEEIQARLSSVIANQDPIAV
Torsin-1A-interacting protein 2 (Homo sapiens), sequence (Q8NFQ8 whole entry, looked up): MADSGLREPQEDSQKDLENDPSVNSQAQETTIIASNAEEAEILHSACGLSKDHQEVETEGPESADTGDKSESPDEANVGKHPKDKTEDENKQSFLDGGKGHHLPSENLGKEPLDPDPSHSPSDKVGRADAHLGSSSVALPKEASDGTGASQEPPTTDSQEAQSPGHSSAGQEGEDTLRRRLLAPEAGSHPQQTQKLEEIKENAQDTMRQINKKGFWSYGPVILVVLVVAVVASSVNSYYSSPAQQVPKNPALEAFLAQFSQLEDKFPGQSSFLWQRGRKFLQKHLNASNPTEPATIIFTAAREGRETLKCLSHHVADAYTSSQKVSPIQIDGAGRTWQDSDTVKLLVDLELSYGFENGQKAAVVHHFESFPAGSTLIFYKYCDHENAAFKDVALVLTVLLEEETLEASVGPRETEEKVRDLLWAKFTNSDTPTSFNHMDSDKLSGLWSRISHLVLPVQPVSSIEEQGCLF

`CCOC(=O)[C@H](Cc1ccccc1)NC(=O)CCC1CC(OC(=O)NCc2cccc3ccccc23)CC2(CCCC(COC(=O)NCCOc3ccccc3)O2)O1` (stereo not given in full): the composite z-score in [1] was -0.591; in experiment [2], 0.618; in experiment [3] it was -0.105; in experiment [4], 0.133; in experiment [5], 0.863; in experiment [6], 0.972. Also, the composite z-score in experiment [7] is 0.898; in experiment [9] it was 0.214; in [10], 0.204; in experiment [11], 1.57; in experiment [15] it was 3.18; in [17], -0.122. Further, the composite z-score is 0.734 in [18], 1.12 in [19] and -0.0828 in [20]. Moreover, the z-score in experiment [8] is 0.688 (inactive); in [12], -0.851 (inactive); in [13] it was -0.421 (inactive); in experiment [14], -0.792 (inactive); in experiment [16] it was -0.325 (inactive).

With `O=C1C2=CC[C@H]3C(=O)N(C4CCCCC4)C(=O)[C@H]3[C@H]2[C@H](O)[C@@H]2O[C@H]12`, the composite z-score in [1] is -0.115; in [2], -2.14; in experiment [3], -0.162; in experiment [4] it was -0.179; in [5] it was -0.423; in experiment [6], -0.0738. Besides, the composite z-score is -0.515 in [7]; -0.5 in experiment [9]; -0.164 in [10]; -0.642 in [11]; 0.821 in experiment [15]; -0.196 in experiment [17]. Also, the composite z-score in [18] was -0.725; in experiment [19], -1.63; in experiment [20], -0.0389. Besides, the z-score in experiment [8] is 11.5 (active); in [12], -0.163 (inactive); in [13] it was -6.78 (inactive); in experiment [14] it was -1.25 (inactive); in [16], -0.391 (inactive).

`COC(=O)CC=C[C@@H](C)[C@@H](C=NOC(C)CN1CCCCc2nc(C)c(C)cc21)NS(=O)(=O)c1ccc(C)cc1` (stereo not given in full): the composite z-score in experiment [1] was 0.061; in experiment [2] it was 0.751; in experiment [3], -0.0422; in experiment [4], 0.471; in experiment [5], 0.318; in [6], -0.279. The composite z-score was -0.776 in experiment [7]; 0.38 in [9]; 0.0735 in experiment [10]; 0.63 in [11]; -0.137 in [15]; 0.0768 in experiment [17]. Moreover, the composite z-score in [18] was 0.52; in experiment [19], 0.265; in experiment [20], -0.0836. Moreover, the z-score in experiment [8] is 0.511 (inactive); in experiment [12], -1.12 (inactive); in experiment [13], 0.22 (inactive); in [14] it was 0.121 (inactive); in [16], 0.86 (inactive).

For the compound `O=C1[C@H]2[C@H]3[C@H](O)[C@H](O)CC(=NOC[C@@H](O)COCc4ccco4)[C@@H]3CC[C@H]2C(=O)N1Cc1ccccc1`, the composite z-score in experiment [1] is -0.645; in experiment [2] it was 0.389; in [3] it was -0.171; in experiment [4], -0.0702; in experiment [5] it was 0.0535; in [6] it was 0.39. In addition, the composite z-score in experiment [7] is 1.24; in experiment [9], 0.248; in experiment [10] it was -0.115; in experiment [11], 1.53; in experiment [15] it was 2.66; in experiment [17], -0.166. For the same compound, the composite z-score in [18] turned out to be 1.04; in experiment [19], 0.841; in [20] it was 0.0673. For the same compound, the z-score in experiment [8] was 0.668 (inactive); in experiment [12] it was -0.444 (inactive); in experiment [13], -0.801 (inactive); in experiment [14], -1.63 (inactive); in [16] it was 0.267 (inactive).

For `CCOC(=O)CCN1C(=O)[C@H]2[C@H]3[C@H](O)[C@H](O)CC(=NNC(=O)OCc4ccccc4)[C@H]3CC[C@H]2C1=O`, the composite z-score is -0.594 in experiment [1]; 1.05 in experiment [2]; -0.133 in experiment [3]; -0.884 in [4]; -0.871 in experiment [5]; -1.03 in experiment [6]. Moreover, the composite z-score in [7] is -1.43; in experiment [9], 0.138; in [10] it was -0.0632; in experiment [11] it was -0.0993; in experiment [15] it was -1.53; in experiment [17] it was -0.0515. Moreover, the figures for the composite z-score in experiment [18], in experiment [19] and in [20] were 0.608, 0.032 and -0.103, respectively. The z-score was -0.695 (inactive) in [8]; -0.756 (inactive) in experiment [12]; 0.59 (inactive) in experiment [13]; -0.596 (inactive) in experiment [14]; -0.287 (inactive) in [16].

For the origin of these results see PubChem BioAssay.
